# Active and inactive are the calls of the source.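 Rule for the calls, unless noted: active = inhibition of the reporter signal at or above 50%; inactive = inhibition below 50%.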
# Legend:
# [1] = inhibitors of TNFa-induced NFkB p65 translocation, primary screen, imaging, HUVEC, MLSMR starter and 10KST1 sets (AID 438;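 active = inhibition above 20% together with a positive visual image hit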;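 note: compound added about 3h40 before a 20 min TNFalpha stimulation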;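 for inhibition: signal is the nuclear over cytoplasmic p65 intensity ratio per well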); conditions: HUVEC TNFa-induced p65 nuclear translocation; cell count: measured here: nuclei count (cytotoxicity indicator), at 2.08 µM; inhibition: at 2 µM, stronger effect = higher value, 0% TNFa-plus-vehicle, 100% no-TNFa wells
# [2] = inhibitors of mutant huntingtin aggregation, primary screen, imaging, exon1htt(103Q)mCFP cells, high-content imaging (AID 483;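 active = visual image review flags a hit and inhibition of aggregation exceeds 20%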;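 note: compound exposure lasted 3 days before fixation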;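 for nuclei count: percent of the per-plate median nuclei count of sample wells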); conditions: exon1htt(103Q)mCFP cell line, aggregate imaging, at 2 µM; inhibition of aggregation: stronger effect = higher value; nuclei count: measured here: cell count, toxicity
# [3] = inhibitors of E-selectin induction by TNFa, primary screen, imaging, HUVEC, immunofluorescence, MLSMR starter and 10KST1 sets (AID 487;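 active = visually confirmed hit in the image check and inhibition above 20%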;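 for inhibition: signal is fraction of cell area covered by stained E-selectin grains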;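 for nuclei count: 100% = median nuclei count of all wells on the same plate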); conditions: HUVEC TNFalpha-induced E-selectin immunofluorescence imaging, at 2 µM; inhibition: stronger effect = higher value; nuclei count: measured here: cell number, toxicity
# [4] = target: Voltage-gated potassium channel subunit beta-2 (Rattus norvegicus) (UniProt P62483); assay: KvBeta enzyme negative modulators, primary screen, biochemical, NADPH fluorescence (AID 622;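 active = fluorescence slope higher than the sample average by over 3 SD, cut at about -0.22 in these data, passing the limit was not always enough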;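 note: slope of raw intensity against log time taken from 70 to 1610 s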); conditions: recombinant KvBeta, 4-cyanobenzaldehyde reduction, at 10 µM, stronger effect = higher value
# Voltage-gated potassium channel subunit beta-2 (Rattus norvegicus), sequence (P62483 whole entry, looked up): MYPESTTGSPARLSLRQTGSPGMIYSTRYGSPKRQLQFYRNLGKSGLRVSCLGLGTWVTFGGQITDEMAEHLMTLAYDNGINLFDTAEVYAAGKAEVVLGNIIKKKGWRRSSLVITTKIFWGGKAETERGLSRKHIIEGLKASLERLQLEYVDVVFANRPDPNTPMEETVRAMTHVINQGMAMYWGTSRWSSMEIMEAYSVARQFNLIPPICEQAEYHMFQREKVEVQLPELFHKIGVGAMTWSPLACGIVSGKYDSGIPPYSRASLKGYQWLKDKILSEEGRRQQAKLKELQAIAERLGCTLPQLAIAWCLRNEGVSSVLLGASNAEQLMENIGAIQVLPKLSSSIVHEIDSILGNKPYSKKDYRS
# [5] = target: Voltage-gated potassium channel subunit beta-2 (Rattus norvegicus) (UniProt P62483); assay: KvBeta positive modulators, primary screen, biochemical, NADPH fluorescence (AID 623;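 active = NADPH fluorescence slope more negative than the mean of all samples by about 3 SD, 99.7% confidence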;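 note: fluorescence intensity change per second fitted from 20 to 320 s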); conditions: Recombinant KvBeta, NADPH fluorescence decrease slope, 10 min; at 10 µM; stronger effect = lower value
# [6] = target: Alpha-2C adrenergic receptor (Homo sapiens) (UniProt P18825); assay: modulators of alpha2C/GIRK thallium flux, primary screen, cell-based, HEK293 alpha2C/GIRK1/2 (AID 624;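 active = fluorescence slope after compound addition differing from the mean of all screened samples at 99.7% confidence, in either direction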;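 note: slope of fluorescence ratio to pre-addition baseline per second over 15 to 24 s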); conditions: thallium flux BTC fluorescence, at 10 µM, actives lie on both sides
# Alpha-2C adrenergic receptor (Homo sapiens), sequence (P18825 whole entry, looked up): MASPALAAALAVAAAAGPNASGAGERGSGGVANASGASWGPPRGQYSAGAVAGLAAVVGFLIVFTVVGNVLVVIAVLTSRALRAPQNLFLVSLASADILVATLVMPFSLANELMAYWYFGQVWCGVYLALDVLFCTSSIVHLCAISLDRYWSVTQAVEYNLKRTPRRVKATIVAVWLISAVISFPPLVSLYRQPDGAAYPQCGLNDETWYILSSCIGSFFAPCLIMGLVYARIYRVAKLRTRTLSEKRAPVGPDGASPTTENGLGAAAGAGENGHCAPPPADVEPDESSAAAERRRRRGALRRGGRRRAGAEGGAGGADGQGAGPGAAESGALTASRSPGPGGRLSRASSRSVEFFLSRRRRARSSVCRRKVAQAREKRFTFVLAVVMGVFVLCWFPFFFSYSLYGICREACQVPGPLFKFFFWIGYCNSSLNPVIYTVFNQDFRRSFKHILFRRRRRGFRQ
# [7] = inhibitors of Sendai virus-induced IRF3 signaling, primary screen, TLR/RLR signaling modifier project, cell-based, Sendai virus stimulus, luciferase, 10K MLSCN set (AID 602276;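 active = inhibition at or above 50% at 10 µM; inactive = inhibition below 50%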;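 note: firefly luciferase from ISG56 promoter only with Renilla not read in this screen; 0% = Sendai virus plus DMSO and 100% = medium plus DMSO without virus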); conditions: HEK293 RL24 IRF3 luciferase reporter, at 10 µM, stronger effect = higher value
# [8] = inhibitors of poly I:C-induced TLR3 signaling, primary screen, cell-based, poly I:C stimulus, luciferase, 10K MLSCN set (AID 602277); conditions: HEK293-TLR3 RL24 IRF3 luciferase reporter, at 10 µM, stronger effect = higher value
Compound,cell count [1],inhibition [1],inhibition of aggregation [2],nuclei count [2],inhibition [3],nuclei count [3],fluorescence slope [4],NADPH fluorescence slope [5],slope [6],inhibition [7],inhibition [8]
COCC(=O)Nc1c(C(=O)Nc2ccccc2OC)oc2ccccc12,602,-5.9% (inactive),11.9% (inactive),99.1%,2.5% (inactive),60.9%,-0.318 (inactive),1.2e-05 (inactive),0.00625 (inactive),-4.76% (inactive),11.5% (inactive)
COCCn1c(C)cc(C(=O)COC(=O)CCN2C(=O)c3ccccc3C2=O)c1C,287,3.2% (inactive),17.1% (inactive),96.8%,-6.1% (inactive),97.3%,-0.528 (inactive),6.5e-06 (inactive),0.00506 (inactive),3.96% (inactive),4.05% (inactive)
CC(C)(C)NC(=O)CSc1nnc(-c2ccccn2)n1-c1ccccc1,588,-10.6% (inactive),-12.9% (inactive),86.7%,-36.6% (inactive),122%,-0.587 (inactive),-2e-05 (inactive),0.00702 (inactive),-7.01% (inactive),26.8% (inactive)
COc1cc(OC)c2c(c1)OC(c1ccc(OC)c(OC)c1)C(O)C2=O (centres undefined),524,2.6% (inactive),-8.9% (inactive),104%,-60% (inactive),115%,-0.5 (inactive),-2.5e-05 (inactive),0.00643 (inactive),10.3% (inactive),3.76% (inactive)
COc1ccc(C)cc1NC(=O)COCC(=O)O,710,-28.6% (inactive),4.1% (inactive),100%,-22.9% (inactive),102%,-0.605 (inactive),-1.6e-05 (inactive),0.00568 (inactive),-0.927% (inactive),9.35% (inactive)
O=C(c1ccco1)N1CCN(C(=O)C2CC(c3ccc(F)cc3)=NO2)CC1 (centres undefined),448,-12.3% (inactive),-13.2% (inactive),106%,-12.7% (inactive),112%,-0.622 (inactive),2.2e-07 (inactive),0.00657 (inactive),7.52% (inactive),13.1% (inactive)
CCSc1nncn1/N=C/c1ccc(OC)c(OC)c1,403,-9.6% (inactive),32.4% (inactive),89.8%,39.9% (inactive),82.5%,-0.319 (inactive),2e-05 (inactive),0.00581 (inactive),-8.45% (inactive),-5.17% (inactive)
COc1ccc(-c2nc(C#N)c(N3CCN(c4ccccc4)CC3)o2)cc1,841,1.4% (inactive),-19.5% (inactive),96.2%,-64.6% (inactive),118%,-0.577 (inactive),1.4e-05 (inactive),0.00659 (inactive),5.66% (inactive),24.4% (inactive)
CCCCN(CC)CCCNC(=O)c1cc2c(=O)n(C)c3ccccc3c2n1C,667,3.3% (inactive),14.5% (inactive),81.6%,-52.5% (inactive),107%,-0.611 (inactive),-4.2e-05 (inactive),0.00621 (inactive),27.4% (inactive),69.5% (active)
N#CC1=C(N)N(c2ccc(Oc3ccccc3)cc2)C(=O)C1,546,-3.8% (inactive),-0.2% (inactive),119%,-5.8% (inactive),128%,-0.481 (inactive),-5.5e-05 (inactive),0.00638 (inactive),5.59% (inactive),-5.96% (inactive)
Cc1cc(NS(=O)(=O)c2ccccc2)no1,662,-5.5% (inactive),-5.5% (inactive),97%,-72.8% (inactive),122%,-0.56 (inactive),-5.2e-05 (inactive),0.00728 (inactive),11.7% (inactive),28.5% (inactive)
NC(=O)C(Cc1ccccc1)NS(=O)(=O)c1ccc(N2CCCC2=O)cc1 (centres undefined),570,-8.7% (inactive),4.5% (inactive),100%,-5.1% (inactive),95.5%,-0.585 (inactive),-4e-05 (inactive),0.00321 (inactive),8.09% (inactive),-25% (inactive)
COc1cc(C2c3c(oc4c(C)cc(C)cc4c3=O)C(=O)N2Cc2cccnc2)ccc1O (centres undefined),627,-2.7% (inactive),0.2% (inactive),107%,12.8% (inactive),99.8%,-0.476 (inactive),-3.3e-05 (inactive),0.00579 (inactive),16.4% (inactive),21.2% (inactive)
Cc1cccc2cc(C#N)c(SCCN3CCCCC3)nc12,413,-7.1% (inactive),-42.5% (inactive),108%,-46.6% (inactive),108%,-0.334 (inactive),-4.3e-05 (inactive),0.00498 (inactive),13.4% (inactive),99% (active)
